Assay results published in PubChem BioAssay (NCATS).
Results filed as inconclusive are left out. The source made the active and inactive calls. Calls follow the shape of the dose curve; as a rule, active = well fitted inhibition curve with a large enough effect; inconclusive = small, poorly fitted or top-dose-only effect; inactive = flat fitted curve, though single readings scatter.

Columns and labels:
[1] = Drug repurposing screens with cells derived from glioblastoma tumor samples (AID 1345199); settings: GBM patient neurospheres viability, ATP luminescence, 48 h; also: nearly all actives have a fitted effect of over 40% in size
Method in brief: (§1)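 Four patient lines of CD133+ GBM neurospheres were screened at several concentrations; hits were retested in those lines plus three slower-growing GBM lines, using 48-hour treatment and ATP-based viability.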

[2] = tested on: astro; assay: as above; settings: viability, ATP luminescence, 48 h; series mostly up to 45.9 µM
Method in brief: as §1

[3] = at 45.9 µM (top of the series), tumour line B
[4] = at 45.9 µM (top of the series), tumour line D
[5] = at 46 µM (top of the series), tumour line A
[6] = at 46.1 µM (top of the series), tumour line C
% is scaled to controls: 0 for no effect and ±100 for the full control effect.

CCCC(=O)O[C@]1(C(=O)COC(=O)CC)CC[C@H]2[C@@H]3CCC4=CC(=O)CC[C@]4(C)[C@H]3[C@@H](O)C[C@@]21C
inactive: activity, negative = cell killing [1, 3] -1.31% | activity, negative = cell killing [1, 4] -7.61% | activity, negative = cell killing [1, 5] -4.97% | activity, negative = cell killing [1, 6] 15.1% | Potency [2]

COc1ccccc1OCC1CNC(=O)O1 (stereo not given)
inactive: activity, negative = cell killing [1, 3] -0.636% | activity, negative = cell killing [1, 4] -0.575% | activity, negative = cell killing [1, 5] -28.8% | activity, negative = cell killing [1, 6] 4.79% | Potency [2]

Nc1nnnn1-c1ccccc1
inactive: activity, negative = cell killing [1, 3] -11.1% | activity, negative = cell killing [1, 4] -15.7% | activity, negative = cell killing [1, 5] -29.5% | activity, negative = cell killing [1, 6] 12.1% | Potency [2]

NCC(=O)O
inactive: activity, negative = cell killing [1, 3] 10.4% | activity, negative = cell killing [1, 4] 4.74% | activity, negative = cell killing [1, 5] 1.41% | activity, negative = cell killing [1, 6] -6.24% | Potency [2]

O=C(O)c1ccccc1Nc1cc(Cl)ccc1C(=O)O
inactive: activity, negative = cell killing [1, 3] -6.14% | activity, negative = cell killing [1, 4] -11.1% | activity, negative = cell killing [1, 5] -27.3% | activity, negative = cell killing [1, 6] 1.8% | Potency [2]

CCOC(=O)NNc1ccc(N(CC)CC(C)O)nn1 (stereo not given)
inactive: activity, negative = cell killing [1, 3] -1.62% | activity, negative = cell killing [1, 4] -9.84% | activity, negative = cell killing [1, 5] -25.2% | activity, negative = cell killing [1, 6] 10.8% | Potency [2]

Nc1ncnc2nc[nH]c12
inactive: activity, negative = cell killing [1, 3] 11.8% | activity, negative = cell killing [1, 4] 4.13% | activity, negative = cell killing [1, 5] -8.57% | activity, negative = cell killing [1, 6] 8.85% | Potency [2]

Cc1nc([N+](=O)[O-])cn1-c1ccc([N+](=O)[O-])cc1
inactive: activity, negative = cell killing [1, 3] -9.26% | activity, negative = cell killing [1, 4] -5.48% | activity, negative = cell killing [1, 5] -16.5% | activity, negative = cell killing [1, 6] 4.99% | Potency [2]

O=C(Oc1ccccc1)c1cccc(C(=O)Oc2ccccc2)c1
inactive: activity, negative = cell killing ([1]; at 91.6 µM (top of the series), tumour line A) -20.2% | activity, negative = cell killing ([1]; at 91.6 µM (top of the series), tumour line B) -23.3% | activity, negative = cell killing ([1]; at 91.6 µM (top of the series), tumour line D) -9.21% | activity, negative = cell killing ([1]; at 99.2 µM (top of the series), tumour line C) 1.54% | Potency [2]
